The campaign covered roughly 290,000 compounds. About 1,800 (0.62%) were called active. The sample as a whole holds a higher share of actives than the screen did. Unmarked numbers belong to inactive results. No stated cut-off is given here; in the data, active means inhibition above about 50%; inactive means the rest.

By inhibition is commonly meant the change of the read-out against control, counted positive when it falls.

This assay can be described thus: inhibition of NOD2-driven NF-kB reporter – cell-based, luminescence, uHTS, HEK293 (AID 1566). Particulars: HEK293 NOD2/NF-kB luciferase reporter, at 4 µM, stronger effect = higher value.
On to `COc1ccc(CN2CCN(Cc3ccc4cc(F)ccc4n3)CC2CCO)c(C)c1C` (centres undefined), for which the inhibition was -1.2%.
Consider `Cc1ccc(C(=O)N2CCCC(Nc3ccc(C)c(C)c3)C2)c(=O)[nH]1` (centres undefined), for which the inhibition is 9.6%.
As to `O=C(CCc1nnc(CCCCc2ccccc2)o1)NCCc1cccnc1`, the inhibition was 24.2%.
Under `CC1(C)CC(N2CCCC2)=CC(=[N+]2CCCCC2)C1` stands 33.8%; under `N#C/C(=C\Nc1ccc(F)c(Cl)c1)S(=O)(=O)c1ccccn1`, 0.9%; under `Cc1cc(C)c(S(=O)(=O)N2CCCOC2CNC(=O)C(=O)NCc2ccco2)c(C)c1` (centres undefined), 15%.
As for `OCCNc1ncnc2ccc(Br)cc12`, the inhibition is 23%.
Under `O=C(CSc1nc2ccccc2s1)N/N=C/c1ccccc1C(=O)O` stands 56.5% (active); under `Cc1cc(C(=O)N2CCN(Cc3ccccc3)CC2)ccc1[N+](=O)[O-]`, 6.4%; under `COc1cccc(C(=O)O/N=C(\C)c2cnccn2)c1`, 4.6%.
As for `Cc1cc(Cl)ccc1OCC(=O)Nc1ccncc1`, the figure is 39.3%; as for `CCC(CNc1cc(OC)cc2cccnc12)NC1CCCCC1` (centres undefined), 74.6% (active).
As for `CC(C)(C)c1ccc(-n2ncc3c2CCCC3NC(=O)CN2CCCC2=O)cc1` (centres undefined), the figure is 35.8%; as for `COc1ccc(/C=C/C(=O)Oc2ccc(C)cc2)cc1`, 7.2%.
In the case of `COc1cccc(/C=N/NC(=O)c2nnn(-c3nonc3N)c2C(C)C)c1`, the inhibition was 26.6%.
As for `Nn1c(-c2ccc(F)cc2)nc2ccccc2c1=O`, the figure is 12.9%; as for `Cc1cc2oc3c(c(=O)c2cc1C)C(c1ccc(C(C)C)cc1)N(CCCN1CCOCC1)C3=O` (centres undefined), 0.6%; as for `COc1cc(C(=O)OCC(=O)N2CCCCC2C)ccc1OCc1c(C)noc1C` (centres undefined), -27.2%.
Under `CCSC1=C(C#N)C2(CCCCC2)C(C#N)C(=O)N1` (centres undefined) stands 10.3%; under `CCc1ccc(N(C(=O)Cn2nnc(-c3ccccc3)n2)C(C(=O)NC2CCCCC2)c2ccccn2)cc1` (centres undefined), 5.5%.
Under `O=c1[nH]c(C2CCCN(S(=O)(=O)c3ccccc3)C2)nc2c1nnn2Cc1ccc2c(c1)OCCO2` (centres undefined) stands 21.7%.
Regarding `COc1ccc2[nH]c3c(N4CCN(Cc5ccc6c(c5)OCO6)CC4)ncnc3c2c1`, the inhibition was 3.4%.
As for `O=C(Nc1cccc2ccccc12)c1ccccc1Cl`, the figure is -7.8%; as for `Cc1cc(C(=O)CN2CCCCC2)c(C)n1-c1ccc(F)cc1`, -23.5%; as for `Cn1c(=O)[nH]c(=O)c2c1nc(NCc1ccccc1)n2Cc1ccc(F)cc1`, 16%.
For `CCCN(CCC)S(=O)(=O)c1ccc(C(=O)NNc2nc(-c3ccccc3)c3cc(Br)ccc3n2)cc1`, the inhibition was -5%.
Under `O=C(c1ccccc1)N1CCN(CCc2ccccn2)CC1` stands -11.9%; under `CN(C)/N=C/C=C1\CCC/C(=C\c2ccc(F)c(F)c2)C1=O`, 63% (active).
As for `C=CCn1c(-c2cccn(Cc3cccc(Cl)c3)c2=O)n[nH]c1=S`, the figure is 12.9%; as for `Cc1cccc(Nc2ncnc(N)c2[N+](=O)[O-])n1`, 32%.
As for `Cc1ccc(Cn2c(=O)c3ccccc3n3c(SCC(=O)N4CCCCC4C)nnc23)cc1` (centres undefined), the figure is 8.3%.
Consider `CC(=O)c1cccc(NC(=O)C2C3CCC(C3)C2C(=O)O)c1` (centres undefined), for which the inhibition was 4.1%.
Under `O=C(CN1CCCCCCC1)N/N=C/c1ccc([N+](=O)[O-])o1` stands 67.4% (active).
As to `COc1ccc(/C=N/n2c(SC)nnc2-c2ccccc2)c(OC)c1OC`, the inhibition is -38.9%.
Under `Cc1c(CC(=O)N[C@@H](CCCNC(N)=O)C(=O)O)c(=O)oc2cc3oc4c(c3cc12)CCCC4` stands 14.7%; under `CCOc1ccc(NC(=O)Nc2ccon2)cc1`, -25.3%; under `Cc1nc2scc(C)n2c(=O)c1S(=O)(=O)Nc1ccc(N2CCOCC2)cc1`, 14.2%.
As for `COc1ccc(S(=O)(=O)N(C)c2ccc(C(=O)N3CCN(c4ccccc4)CC3)cc2)cc1OC`, the figure is 7.6%; as for `C=CCc1ccccc1OCC(=O)NNC(=S)NCc1ccccc1`, 64.8% (active).
Under `CC(=O)N1N=C(c2ccco2)CC1c1cccs1` (centres undefined) stands -8.2%; under `Cc1cc(OCC(=O)Nc2ccncc2)ccc1Br`, 38.2%; under `O=C(O)CNC(=S)N(Cc1ccccc1)Cc1ccccc1F`, 16.1%.
In the case of `COc1cc(C(=O)N[C@H](C(=O)NC(C)C23CC4CC(CC(C4)C2)C3)C(C)C)cc(OC)c1OC` (some centres undefined), the inhibition was 4%.
As for `O=C(CN(CC1CCCO1)C(=O)CCC(=O)Nc1ccccn1)NCC1CCCO1` (centres undefined), the figure is 4.7%; as for `CC1CC(C)CN(c2ncnc3c2cnn3-c2ccc(Cl)cc2)C1` (centres undefined), 27.7%; as for `CC(NC(=O)Nc1ccccn1)N1C(=O)C2C3C=CC(C3)C2C1=O` (centres undefined), 15.9%.
As for `COc1cc(/C=C2\SC(=O)N(CC(=O)Nc3ccccc3F)C2=O)cc(Cl)c1O`, the figure is 18.4%; as for `CC(=O)Nc1ccc(/C(C)=N/NC(=O)c2ccc(CN3CCOCC3)cc2)cc1`, 6.9%.
Under `O=C(Nc1ccccc1)C1COc2ccccc2O1` (centres undefined) stands -18.8%; under `Cc1ccc(NC(=S)N2CCC(NC(=O)c3ccccc3)CC2)cc1`, 93% (active).
In the case of `COc1ccc2oc(=O)c(C(C)=O)cc2c1`, the inhibition is 19.5%.
On to `CCOC(=O)c1nc2sc3c(c2c(=O)[nH]1)CCC(C)C3` (centres undefined), for which the inhibition was 45.5%.
Under `Cc1ccc(S(=O)(=O)Nc2ccccc2-c2ccccc2)cc1` stands -12.5%.
As for `Cc1ccc(C(=O)N/C(=C\c2ccc(-c3ccccc3[N+](=O)[O-])o2)C(=O)NCCCN(C)C)cc1`, the figure is 49.4%.
For `O=C(c1cccc(S(=O)(=O)N2CCCC2)c1)c1cccc(S(=O)(=O)N2CCCC2)c1`, the inhibition is 32.8%.
Under `NS(=O)(=O)c1ccc(CCNC(=O)c2ccc3ccccc3n2)cc1` stands -17.8%; under `CCOC(=O)c1c(-c2ccccc2)csc1NC(=O)CSc1nnnn1C`, 12.2%; under `c1ccc(CCNc2ncnc3ccccc23)cc1`, 28.7%.
In the case of `O=C(NCc1ccccc1F)C1CCCN1C(=O)Nc1cccc(F)c1` (centres undefined), the inhibition is -1.7%.

Source of the values: PubChem BioAssay AID1566 (Sanford-Burnham Center for Chemical Genomics, 2009).
